Results: PubChem BioAssay (Tox21)
Inconclusive results are not listed. Activity calls are given as the source filed them. Unless noted, the call rests on the fitted dose curve; in most records, active means well fitted curve in the direction sought with a large enough effect in the repeat runs; inconclusive means weak or mixed curves; inactive means no such curve, though single readings can be large; an effect the other way counts as inactive or inconclusive.

Assays:
[1] = qHTS assay to identify small molecule agonists of H2AX (AID 1224845; active means well fitted activation curve with a large enough effect in the signal ratio in the repeat runs, not every such curve was filed as active; the % refers to the signal ratio)
Summary of the method: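 Wild-type CHO-K1 cells, plated overnight, exposed 3hr at 37C to 15 concentrations (0.76% DMSO final). Lysed, then HTRF anti-pH2AX (S139) cryptate and anti-H2AX-d2 antibodies, 24 hr room temperature; 665/620 nm emission read.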

[2] = qHTS assay to identify small molecule agonists of the hypoxia (HIF-1) signaling pathway (AID 1224846; active means well fitted activation curve with a large enough effect in the signal ratio in the repeat runs, not every such curve was filed as active; the % refers to the signal ratio; further: potency means the concentration at half of the fitted maximal effect)
Summary of the method: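 Beta-lactamase FRET read-out (CCF4-AM substrate) from ME-180 cells carrying an HRE-driven bla reporter, after 17 hrs compound exposure at 37C/5% CO2. Cells were seeded at 2,000 per well in 0.5% dialyzed FBS medium and preincubated 5 hrs.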

[3] = qHTS assay to identify small molecule agonists of H2AX - cell viability counter screen (AID 1224847; calls by dose curve; further: top concentration of the series differs between compounds; nearly all actives have a fitted effect of over 30% in size)
Summary of the method: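 CHO-K1 cells plated overnight at 37C, then exposed 3 h at 37C to compounds at 15 concentrations (0.76% DMSO final). Viability by CellTiter-Glo luminescence after 30 min at room temperature.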

[4] = A CellTox Green Cytotoxicity Assay to monitor cytotoxicity in HEK293 cells - 0 hour (AID 1224869); further: nearly all actives have a fitted effect of over 50% in size
Summary of the method: (§1)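 Read-out: fluorescence of a cell-impermeant cyanine dye staining DNA of dead cells, proportional to cytotoxicity. HEK293, 600 cells/well with reagent, compound (23 nL DMSO) added after 5 h; reads at 0, 8, 16, 24, 32, 40 h.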

[5] = qHTS RealTime-Glo MT Cell Viability Assay in HepG2 cells - 40 hour (AID 1224870); further: nearly all actives have a fitted effect of over 50% in size; further: potency means the concentration at half of the fitted maximal effect
Summary of the method: (§2)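 HepG2 cells (600/well) mixed with RealTime-Glo MT reagent, settled 5 h at 37 C/5% CO2 before compound addition. Nonlytic NanoLuc luminescence from viable-cell prosubstrate reduction read repeatedly during 40 h treatment at 37 C.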

[6] = A CellTox Green Cytotoxicity Assay to monitor cytotoxicity in HEK293 cells - 40 hour (AID 1224871); further: nearly all actives have a fitted effect of over 45% in size
Summary of the method: as §1

[7] = qHTS RealTime-Glo MT Cell Viability Assay in HEK293 cells - 16 hour (AID 1224872); further: top concentration of the series differs between compounds; nearly all actives have a fitted effect of over 50% in size
Summary of the method: (§3)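 Luminescence generated by NanoLuc from substrate produced by living HEK293 cells served as the viability signal. Each value reflects the reading at its stated time point during continuous 40 h compound exposure at 37 C.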

[8] = qHTS RealTime-Glo MT Cell Viability Assay in HepG2 cells - 8 hour (AID 1224873); further: nearly all actives have a fitted effect of over 55% in size; further: potency means the concentration at half of the fitted maximal effect
Summary of the method: as §2

[9] = qHTS RealTime-Glo MT Cell Viability Assay in HEK293 cells - 40 hour (AID 1224874); conditions: RealTime-Glo luminescence; max response: hits give low values; further: nearly all actives have a fitted effect of over 50% in size; further: potency means the concentration at half of the fitted maximal effect
Summary of the method: (§4)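 Luminescence readout at each listed time point; HEK293, 600 cells/well, RealTime-Glo MT reagent added with cells; compounds pinned (23 nL in DMSO) after 5 h at 37 C; continuous culture at 37 C.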

[10] = A CellTox Green Cytotoxicity Assay to monitor cytotoxicity in HEK293 cells - 24 hour (AID 1224875); further: nearly all actives have a fitted effect of over 45% in size
Summary of the method: as §1

[11] = A CellTox Green Cytotoxicity Assay to monitor cytotoxicity in HepG2 cells - 16 hour (AID 1224876); further: nearly all actives have a fitted effect of over 45% in size
Summary of the method: (§5)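 HepG2, 600 cells/well premixed w/ CellTox Green; 5 h settle, 37 C/5% CO2; pintool cpd add (DMSO); 37 C, 40 h; fluorescence read at 0, 8, 16, 24, 32, 40 h.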

[12] = qHTS RealTime-Glo MT Cell Viability Assay in HepG2 cells - 32 hour (AID 1224877); further: nearly all actives have a fitted effect of over 55% in size; further: potency means the concentration at half of the fitted maximal effect
Summary of the method: (§6)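 Tox21 10K library screened in qHTS format on HepG2 cells carrying RealTime-Glo reagents. Compounds were added after a 5 h preincubation, and the luminescent signal from continuous culture was measured repeatedly during 40 h treatment.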

[13] = A CellTox Green Cytotoxicity Assay to monitor cytotoxicity in HepG2 cells - 24 hour (AID 1224878); further: nearly all actives have a fitted effect of over 45% in size
Summary of the method: as §5

[14] = A CellTox Green Cytotoxicity Assay to monitor cytotoxicity in HepG2 cells - 40 hour (AID 1224879); further: nearly all actives have a fitted effect of over 40% in size; further: potency means the concentration at half of the fitted maximal effect
Summary of the method: as §5

[15] = qHTS RealTime-Glo MT Cell Viability Assay in HEK293 cells - 0 hour (AID 1224880)
Summary of the method: as §4

[16] = A CellTox Green Cytotoxicity Assay to monitor cytotoxicity in HEK293 cells - 32 hour (AID 1224881); further: nearly all actives have a fitted effect of over 40% in size
Summary of the method: as §1

[17] = qHTS assay to identify small molecule antagonists of the estrogen related receptor (ERR) signaling pathway from Tox21 library (AID 1224848); further: nearly all actives have a fitted effect of over 50% in size; further: potency means the concentration at half of the fitted maximal effect
Summary of the method: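 Compounds dissolved in DMSO are pin-transferred onto ERR reporter cells (2,000 per well) that have settled for 6 h at 37 C. Plates then incubate 18 h at 37 C before ONE-Glo luciferase reagent and a luminescence read 30 min later.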

[18] = qHTS assay to identify small molecule agonists of the estrogen related receptor (ERR) signaling pathway from Tox21 library (AID 1224849; calls by dose curve; further: nearly all actives have a fitted effect of over 15% in size); conditions: ERR reporter cell line, ONE-Glo luciferase, 18 h; at 92.4 µM (top of the series) unless noted
Summary of the method: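 Luminescence readout (ONE-Glo, 30 min RT) after 18 h compound exposure at 37 C of NTP-supplied ERR reporter cells; cells were plated 6 h before compound addition by pin tool.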

[19] = qHTS RealTime-Glo MT Cell Viability Assay in HepG2 cells - 24 hour (AID 1224867); further: nearly all actives have a fitted effect of over 50% in size; further: potency means the concentration at half of the fitted maximal effect
Summary of the method: as §6

[20] = qHTS RealTime-Glo MT Cell Viability Assay in HEK293 cells - 32 hour (AID 1224868)
Summary of the method: as §3
On the % scale 0 is the no-effect control and ±100 the full control effect.

CCO[C@H](Cc1ccc(OCCc2ccc(OS(C)(=O)=O)cc2)cc1)C(=O)O
inactive: Potency [1] | Potency [2] | Potency [3] | Potency [4] | Potency [5] | Potency [6] | Potency [7] | Potency [8] | max response [9] 10.3% | Potency [10] | Potency [11] | Potency [12] | Potency [13] | Potency [14] | Potency [15] | Potency [16]

Cc1nn(C)c(Oc2ccccc2)c1/C=N/OCc1ccc(C(=O)OC(C)(C)C)cc1
inactive: Potency [1] | Potency [2] | activity change, positive = activation [18] -44.6% | Potency [19] | Potency [4] | Potency [5] | Potency [6] | Potency [8] | Potency [10] | Potency [11] | Potency [12] | Potency [14] | Potency [15] | Potency [16]
active: Potency [17] 0.0049 µM | Potency [9] 0.0062 µM

Cc1cc(C(=O)O)ccc1[N+](=O)[O-]
inactive: Potency [1] | Potency [2] | Potency [3] | Potency [20] | Potency [4] | Potency [5] | Potency [6] | Potency [7] | max response [9] 9.13% | Potency [10] | Potency [11] | Potency [13] | Potency [14] | Potency [15] | Potency [16]

CCOC(=O)C(F)(F)F
inactive: Potency [1] | Potency [2] | Potency [3] | Potency [20] | Potency [4] | Potency [5] | Potency [6] | max response [9] 6.21% | Potency [10] | Potency [11] | Potency [12] | Potency [13] | Potency [14] | Potency [15]

Cc1oc2c(NC(=O)c3c(Cl)cccc3Cl)cccc2c1C(C)(C)O
inactive: Potency [1] | activity change, positive = activation [18] -55.8% | Potency [19] | Potency [4] | Potency [6] | Potency [10] | Potency [13] | Potency [15] | Potency [16]
active: Potency [2] 17.4 µM | Potency [17] 30.6 µM | Potency [14] 38.9 µM

CC(=O)c1cccc([N+](=O)[O-])c1
inactive: Potency [1] | Potency [2] | Potency [3] | Potency [20] | Potency [4] | Potency [5] | Potency [6] | Potency [7] | Potency [8] | max response [9] 3.17% | Potency [10] | Potency [11] | Potency [12] | Potency [13] | Potency [14] | Potency [15]

O=C(O)c1ccccc1Cl
inactive: Potency [1] | Potency [2] | Potency [3] | Potency [19] | Potency [4] | Potency [5] | Potency [6] | Potency [7] | Potency [8] | max response [9] -1.6% | Potency [10] | Potency [13] | Potency [14] | Potency [15]

CCOC(=O)COC(=O)c1cc(Oc2ccc(C(F)(F)F)cc2Cl)ccc1[N+](=O)[O-]
inactive: Potency [1] | Potency [2] | Potency [19] | Potency [4] | Potency [5] | Potency [10] | Potency [11] | Potency [12] | Potency [13] | Potency [14]

Nc1cccc(S(=O)(=O)c2cccc(N)c2)c1
inactive: Potency [1] | Potency [2] | Potency [17] | activity change, positive = activation [18] 0.747% | Potency [19] | Potency [4] | Potency [5] | Potency [6] | Potency [7] | Potency [8] | max response [9] -13.5% | Potency [10] | Potency [11] | Potency [12] | Potency [13] | Potency [14] | Potency [15] | Potency [16]

CCOc1ccc(N=Nc2ccc(/C=C/c3ccc(N=Nc4ccc(OCC)cc4)cc3S(=O)(=O)O)c(S(=O)(=O)O)c2)cc1
inactive: Potency [1] | Potency [2] | Potency [3] | Potency [20] | Potency [4] | Potency [5] | Potency [6] | Potency [8] | max response [9] -1.09% | Potency [10] | Potency [11] | Potency [13] | Potency [14] | Potency [15] | Potency [16]

CC(=O)NO
inactive: Potency [1] | Potency [2] | Potency [3] | Potency [20] | Potency [4] | Potency [5] | Potency [6] | Potency [7] | Potency [8] | max response [9] 2.23% | Potency [10] | Potency [11] | Potency [12] | Potency [13] | Potency [14] | Potency [15] | Potency [16]

Cc1ccccc1S(=O)(=O)O
inactive: Potency [1] | Potency [2] | Potency [3] | Potency [19] | Potency [4] | Potency [5] | Potency [6] | Potency [7] | Potency [8] | max response [9] 3.84% | Potency [10] | Potency [11] | Potency [12] | Potency [14] | Potency [15] | Potency [16]

O=C(OCCc1ccccc1)c1ccccc1
inactive: Potency [1] | Potency [2] | Potency [19] | Potency [20] | Potency [4] | Potency [5] | Potency [6] | Potency [8] | max response [9] -19.4% | Potency [10] | Potency [11] | Potency [13] | Potency [14] | Potency [16]

CC1=CC=C(C(C)C)CC1
inactive: Potency [1] | Potency [3] | Potency [19] | Potency [20] | Potency [4] | Potency [5] | Potency [6] | Potency [7] | Potency [8] | max response [9] 1.32% | Potency [10] | Potency [11] | Potency [12] | Potency [13] | Potency [14] | Potency [15] | Potency [16]

NCC(=O)CCC(=O)O
inactive: Potency [1] | Potency [3] | Potency [19] | Potency [20] | Potency [4] | Potency [5] | Potency [6] | Potency [7] | Potency [8] | max response [9] 7.89% | Potency [10] | Potency [11] | Potency [12] | Potency [13] | Potency [14] | Potency [15] | Potency [16]

CC(C)C[C@H]1C(=O)N2CCC[C@H]2[C@]2(O)O[C@](NC(=O)[C@@H]3C=C4c5cccc6[nH]c(Br)c(c56)C[C@H]4N(C)C3)(C(C)C)C(=O)N12
inactive: Potency [1] | Potency [3] | activity change, positive = activation [18] -64.1% [at 42.5 µM] | Potency [4] | Potency [6] | Potency [10] | Potency [11] | Potency [13] | Potency [14] | Potency [15]
active: Potency [17] 14.6 µM | Potency [19] 13.2 µM | Potency [5] 14.8 µM | Potency [8] 13.2 µM | Potency [12] 13.2 µM
